# Screening data: PubChem, several laboratories
# Most compounds without a hit are left out; they make up all but 1.3% or so of the library.
# OPRM1-OPRD1 ag: OPRM1-OPRD1 heterodimerization agonism; actives 0.3% (n = 340,000); activation, % at 9.3 µM; cells, luminescence; AID 504326; in the data active = activation above about 18%;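 also: 0% = vehicle-treated cells and 100% = reference agonist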
# Target sequence (P35372 whole entry, looked up): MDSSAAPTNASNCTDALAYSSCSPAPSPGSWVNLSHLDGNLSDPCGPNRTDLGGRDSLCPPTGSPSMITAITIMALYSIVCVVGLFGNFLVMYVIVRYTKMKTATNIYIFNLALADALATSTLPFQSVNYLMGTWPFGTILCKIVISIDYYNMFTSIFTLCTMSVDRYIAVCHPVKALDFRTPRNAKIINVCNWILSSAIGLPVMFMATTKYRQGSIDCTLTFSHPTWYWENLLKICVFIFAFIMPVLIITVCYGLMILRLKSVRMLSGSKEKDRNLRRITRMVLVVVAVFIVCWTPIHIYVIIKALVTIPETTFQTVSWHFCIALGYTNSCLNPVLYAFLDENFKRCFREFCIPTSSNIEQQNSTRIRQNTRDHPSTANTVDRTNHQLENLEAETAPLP
# Target sequence (P41143 whole entry, looked up): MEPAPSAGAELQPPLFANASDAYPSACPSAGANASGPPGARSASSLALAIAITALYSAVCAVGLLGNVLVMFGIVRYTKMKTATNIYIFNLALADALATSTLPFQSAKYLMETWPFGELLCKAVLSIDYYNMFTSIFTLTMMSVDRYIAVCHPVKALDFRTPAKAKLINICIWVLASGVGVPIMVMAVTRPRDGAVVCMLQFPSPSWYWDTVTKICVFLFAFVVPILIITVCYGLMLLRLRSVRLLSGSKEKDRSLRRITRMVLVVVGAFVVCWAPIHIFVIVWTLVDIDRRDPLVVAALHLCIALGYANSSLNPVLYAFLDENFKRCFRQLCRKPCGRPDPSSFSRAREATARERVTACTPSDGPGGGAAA
# PvdQ inh: P. aeruginosa PvdQ acylase inhibition; purified PvdQ acylase, fluorescence plate reader; inhibition, % at 10 µM; actives 0.063% (n = 340,000); AID 488965; in the data active = inhibition above about 30%, passing the limit was not always enough;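 also: 0% = vehicle neutral wells and 100% = reference inhibitor wells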
# HTR5A inv ag: counter-screen for OPRM1-OPRD1 inverse agonists: human HTR5A inverse agonism. AID 504634. actives 0.083% (n = 340,000). HTR5A cell line, luminescence. inhibition, % at 9.3 µM; in the data active = inhibition mostly above about 23%, no sharp cut-off; inactive = mostly below about 18%;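 also: 0% = cells with DMSO and 100% = no-cell wells with DMSO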
# MOR-DOR inv ag: inverse agonists of human mu-delta opioid receptor heterodimerization | P35372+P41143 | cell-based MOR-DOR heterodimer luminescence, inverse agonism | inhibition, % at 9.3 µM | actives 0.21% (n = 340,000) | AID 504357; in the data active = inhibition above about 22%, passing the limit was not always enough;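 also: 0% = cells with DMSO and 100% = wells without cells with DMSO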
# HTR5A ag ctr: counter-screen for OPRM1-OPRD1 agonists: human HTR5A agonism | P47898 | HTR5A agonist assay, luminescence, cell-based | activation, % at 9.3 µM | actives 0.61% (n = 340,000) | AID 504692; in the data active = activation mostly above about 9.5%, no sharp cut-off; inactive = mostly below about 7.6%;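 also: 0% = cells with vehicle only and 100% = reference agonist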
# CR mimetic SO: lowers age-related superoxide in aged yeast cells; actives 0.18% (n = 330,000); superoxide response (% of plate mean), % at 10 µM; S. cerevisiae aged cells, superoxide DHE fluorescence; hits give low values;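 active = superoxide response under a set limit, about three screen SD below normal, cut at about 65% in these data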;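 also: yeast aged for seven days with compound at 30 °C before DHE staining; 100% = average MFI of all compound-treated wells on the plate with controls excluded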
# CR mimetic CP: confirmation of caloric restriction mimetics inhibiting yeast age-related superoxide | shares compounds with CR mimetic SO | S. cerevisiae aging, superoxide DHE fluorescence; hits give low values | superoxide response (% of plate), % at 10 µM | actives 1% (n = 850) | AID 434994;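 active = superoxide signal below 65% of the plate average of sample wells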;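 also: cells aged with compound for 7 days at 30 degrees C before staining; 100% equals mean DHE fluorescence of all compound wells on the plate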
# DHE fluor count: DHE fluorescence interference, counter-screen artifact | S. cerevisiae BY4741, flow cytometry; hits give low values | shares compounds with CR mimetic SO | fluorescence response, % at 10 µM | 850 tested, under 10 active;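 active = fluorescence response below 15%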;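 also: percent of the mean fluorescence averaged over all compound wells on the plate; lower means stronger quenching of DHE signal or ROS scavenging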
# An asterisk follows results filed as active; . = not tested or not shown.
SMILES,OPRM1-OPRD1 ag,PvdQ inh,HTR5A inv ag,MOR-DOR inv ag,HTR5A ag ctr,CR mimetic SO,CR mimetic CP,DHE fluor count
CC(C)C[C@H]1CNC(=O)C(=O)N1CC1CCN(CCc2ccc(-c3ccccc3)cc2)CC1,0,-1,1,-2,0,.,.,.
COc1ccc(C(=O)N2CCN(c3ccccc3OC)CC2)cc1,-1,3,-19,5,7,109,97,91
CC(=O)Nc1ccc(NS(=O)(=O)c2ccc(-c3csc(C)n3)s2)cc1,.,.,.,.,.,98,.,.
C=CCN1CCc2cc(O)c(O)cc2C(c2ccccc2)C1 (stereo unspecified),1,-1,-35,-5,-1,103,.,.
CCSc1nnc(C)c(=O)n1COC(=O)c1ccc(S(=O)(=O)N2CCCC2)cc1,-1,6,-3,8,-2,51*,105,102
O=C(CSc1ccc(-c2nc3ccccc3[nH]2)cn1)Nc1ccc(S(=O)(=O)N2CCCC2)cc1,3,-13,9,-18,3,64*,119,109
COc1cccc(-c2nnc(SCC(=O)Nc3ccc(OC)c(OC)c3)n2N)c1,-2,-9,17,7,6,104,111,99
O=C(CSc1nc2cc(C(=O)O)ccc2c(=O)n1-c1ccc(F)cc1)Nc1ccc(F)c(F)c1F,-1,-5,-30,6,9,102,.,.
C/C(=N/NC(=O)c1ccco1)c1ccc(Br)s1,-1,1,22,4,-4,102,.,.
CC(=O)O[C@H]1C[C@@H]2CC[C@@H]3[C@H](CC[C@@]4(C)[C@H]3C[C@H]([N+]3(C)CCCCC3)[C@@H]4OC(C)=O)[C@@]2(C)C[C@@H]1N1CCCCC1,.,.,.,.,.,92,103,91
CC(C)Cn1c2ccccc2c2cc(C(=O)O)ccc21,-2,-14,-7,11,0,121,110,91
CCOc1ccc(S(=O)(=O)N2CCCC2)cc1,-1,-7,-12,6,4,112,110,109
C=CCN=C1S/C(=C/c2ccc([N+](=O)[O-])cc2)C(=O)N1CC=C,1,-11,-8,-3,2,60*,77,89
CC12CCC(=O)N1C(C(=O)N1CCN(S(=O)(=O)c3cccc(Cl)c3)CC1)CS2 (stereo unspecified),-3,-13,10,15,-4,106,.,.
COc1ccc(/C=N/NC(=O)c2cccnc2)cc1,-2,-8,-3,9,1,54*,95,99
COC(=O)c1ccc(NC(=O)CSc2ccc(-c3ccccn3)nn2)cc1,-1,5,3,8,-1,102,82,98
CCCCn1c(N)c(N(CC(C)C)C(=O)c2ccc(-c3ccc(C(C)=O)cc3)o2)c(=O)[nH]c1=O,-2,-3,4,13,-1,65*,110,103
CCOc1ccc(-n2nnnc2SCC(=O)NNC(=O)c2ccco2)cc1,0,-14,2,-3,-1,92,.,.
COc1ccc(S(=O)(=O)NC(N)=NCCc2ccc(OC)c(OC)c2)cc1C,1,-6,-16,-4,6,64*,100,90
CN(C)CCCN(C(=O)c1ccc(S(=O)(=O)N2CCOCC2)cc1)c1nc2ccc(F)cc2s1,-2,-9,-26,11,7,90,.,.
CC(=O)c1ccc(N2CCN(C(=O)c3ccc(Cl)c(NC4=NC5CS(=O)(=O)CC5S4)c3)CC2)cc1 (stereo unspecified),-2,-13,10,9,-4,90,.,.
C[C@@H]1NC(=O)OC1c1ccco1 (stereo partly specified),-3,-1,-7,15,3,92,.,.
O=C(NC1CCCCCC1)c1ccc([N+](=O)[O-])s1,4,-6,-24,-22,8,.,.,.
COc1cc2[nH]c(=O)n(CCCCCC(=O)N3CCN(c4ccccc4)CC3)c(=O)c2cc1OC,-1,-10,11,4,-1,64*,95,93
CN(C)c1ccc(CNC(=O)CCS(=O)(=O)c2ccc3c(c2)n(C)c(=O)c(=O)n3C)cc1,0,-8,2,2,-2,83,.,.
SMILES,OPRM1-OPRD1 ag,PvdQ inh,HTR5A inv ag,MOR-DOR inv ag,HTR5A ag ctr,CR mimetic SO,CR mimetic CP,DHE fluor count
O=C(Cn1nc(Br)nc1Br)c1ccccc1,-1,-17,11,5,-3,57*,102,101
CCOc1ccc(NC(=O)C2=NN(c3ccccc3)C(=O)CC2)cc1S(=O)(=O)N1CCCCC1,1,-4,-10,-3,4,129,.,.
O=C(NC1(Cc2ccccc2)CCN(Cc2ccc(-c3ccccc3)cc2)C1=O)c1ccccc1 (stereo unspecified),-1,-3,-37,5,-2,95,.,.
COc1ccccc1-c1nnc(SCC(=O)Nc2ccc3[nH]c(=O)[nH]c3c2)n1N,-1,-16,-1,3,0,92,.,.
CCCn1c(=O)c(C(=O)NCc2ccc(OC)c(OC)c2)c(O)c2ccccc21,0,-16,3,3,-3,63*,109,108
O=C(Nc1ccc2ccccc2c1)c1ccc(Cl)cc1Cl,3,-8,-17,-15,5,50*,95,100
CCN(Cc1nc(-c2cccc(C)c2)no1)C(=O)c1ccco1,-2,0,6,14,-1,118,.,.
N#C/C(=C\c1ccccn1)c1nc2ccccc2s1,-1,-2,5,3,-1,102,.,.
COC(=O)c1sc(S(=O)(=O)N2CCN(c3ccccc3F)CC2)c(C(=O)OC)c1C,-3,-7,-7,16,2,97,.,.
O=C(Nc1ccc(N2CCN(C(=O)c3ccc(Cl)cc3)CC2)cc1)c1ccc(Br)o1,-1,11,8,5,-3,103,.,.
CCn1c(C)nc2c(=O)oc3ccccc3c21,-2,-16,5,11,0,65*,94,97
COc1ccc(C)cc1N(C(=O)c1cccc(F)c1)c1nc2ccccc2s1,1,-7,1,-4,-2,48*,97,108
Cc1ccc(Cl)cc1NS(=O)(=O)c1cn(C)nc1C,-2,-12,-2,14,1,61*,102,97
CCCN(CC(=O)Nc1ccccc1C)C(=O)Cc1n[nH]c(=O)c2ccccc12,1,-4,-1,-6,1,95,.,.
CN1CCN(C2=Cc3cc(Cl)ccc3Sc3cc(F)ccc32)CC1,6,4,-20,-34,7,60*,94,93
COc1cccc(-c2sc3ccc(OC)cc3c2-c2ccc(OCCN3CCCC3)cc2)c1,5,-11,-27,-25,7,85,.,.
